Drawing on PubChem BioAssay (NCATS), this text covers Potency, max response and outcome for 19 compounds.

Inconclusive results are not listed. A number with no mark means an inactive call. The source made the active and inactive calls. Calls come from the whole dose curve; as a rule, active = well fitted inhibition curve with a large enough effect; inconclusive = small, poorly fitted or top-dose-only effect; inactive = flat fitted curve, though single readings scatter.

Experiment in all cases: Cytotoxic Profiling of Annotated Libraries Using Quantitative High-Throughput Screening (AID 1296008); note: nearly all actives have a fitted effect of over 60% in size
Common to all, as to settings: Five cell lines viability, CellTiter-Glo ATP luminescence, 48-72 h; max response: stronger effect = lower value
In general terms: In ATP-based viability assays light output follows the ATP content of the culture.

The subject of one assay is CRL-7250. In a few lines:
(§1)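 Cells exposed to compounds for 48 or 72 hr at 37 degrees Celsius. Viability read as ATP-coupled luminescence with CellTiter-Glo after 10 min at room temperature.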

The test system of another assay is HEK293. In a few lines:
as §1

A further assay concerns HaCat. In a few lines:
as §1

The next assay deals with KB-3-1. In a few lines: as §1
Another assay concerns NIH3T3. The essentials:
as §1
% is set by controls: 0 for no effect and ±100 for the full control effect; potency is the fitted concentration of half-maximal effect.

Regarding `N#Cc1cnc2cnc(NCc3cccnc3)cc2c1Nc1ccc(F)c(Cl)c1`, the figures for the Potency in the assay with CRL-7250, in the assay on HEK293 and in the assay on HaCat were 5.17 µM (active), 3.66 µM (active) and 20.6 µM (active), respectively. The max response was -15.8% in the assay on KB-3-1 and -8.77% in the assay on NIH3T3.
Consider `CC(C)(C)NS(=O)(=O)c1cncc(-c2cc(F)c3nc(N)nn3c2)c1`, for which the compound was called inactive in the assay with CRL-7250 and in the assay with KB-3-1. For the same compound, the max response in the assay on HEK293 is -1.27%; in the assay with HaCat, -25.2%; in the assay with NIH3T3 it was 3.5%.
As to `CCc1cc(CN2CC(C(=O)O)C2)sc1-c1noc(-c2ccc(Oc3ccccc3)cc2)n1`, the max response with CRL-7250 is -28.8%; in the assay with HEK293, -73%; in the assay on HaCat, -26.8%; in the assay on KB-3-1 it was -20.8%; in the assay on NIH3T3, -43%.
`O=S(=O)(NC1CCC(c2cc(F)ccc2F)(S(=O)(=O)c2ccc(Cl)cc2)CC1)C(F)(F)F` (stereo not given): the call in the assay with CRL-7250 was inactive. Further, the max response in the assay with HEK293 was -4.12%; in the assay on HaCat, -23.1%; with KB-3-1, 5.9%; in the assay on NIH3T3, -17.1%.
Consider `C=C[C@H]1[C@H](O[C@@H]2O[C@H](CO)[C@@H](O)[C@H](O)[C@H]2O)OC=C(C(=O)OC)[C@H]1C/C=C(/C=O)[C@@H]1C(C(=O)OC)=CO[C@@H](O[C@@H]2O[C@H](CO)[C@@H](O)[C@H](O)[C@H]2O)[C@@H]1C=C`, for which the max response in the assay with CRL-7250 is -8.61%; with HEK293 it was -29.3%; in the assay with HaCat, -4.96%; in the assay with KB-3-1, 1.41%; with NIH3T3, 4.13%.
In the case of `CCCOC(c1cc2nccc(C(=O)O)c2[nH]1)c1ccccc1Cl` (stereo not given), the max response with CRL-7250 is -10.8%; in the assay on HEK293, -12.6%; in the assay with HaCat, -2.87%; with NIH3T3, 4.32%. For the same compound, the compound was classed as inactive with KB-3-1.
Regarding `C[C@H]1O[C@@H](O[C@H]2CC[C@@]3(C)C(CC[C@]4(C)C3CC=C3C5CC(C)(C)CC[C@]5(C(=O)O)CC[C@]34C(=O)O)C2(C)C)[C@H](O)[C@@H](O)[C@@H]1O` (stereo not given in full), in the assay with CRL-7250, the compound was called inactive. Further, the max response is -5.54% in the assay with HEK293, -21.6% in the assay with HaCat, 4.81% in the assay with KB-3-1 and 3.7% in the assay on NIH3T3.
Consider `O=C(O)[C@@H]1C[C@H]2C[C@@H](CCc3nn[nH]n3)CC[C@H]2CN1`, for which the max response in the assay on CRL-7250 was 0.564%; in the assay on HEK293, 1.79%; in the assay with HaCat it was 2.14%. The compound was classed as inactive with KB-3-1.
With `CCC1=CC2CN(C1)Cc1c([nH]c3ccccc13)[C@@](C(=O)OC)(c1cc3c(cc1OC)N(C)[C@H]1[C@@](O)(C(=O)OC)[C@H](OC(C)=O)[C@]4(CC)C=CCN5CC[C@]31[C@@H]54)C2` (stereo not given in full), the Potency with CRL-7250 is 0.126 µM (active); in the assay on HEK293 it was 0.1 µM (active); with KB-3-1, 0.0355 µM (active). Besides, the outcome with HaCat was inactive.
Turning to `COc1cc2ncnc(Nc3cccc(O)c3)c2cc1OC`, the compound was classed as inactive in the assay with CRL-7250 and in the assay on KB-3-1. The max response with HEK293 is -2.36%. Further, in the assay on HaCat, the Potency was 4.61 µM (active).
With `Cc1cn(C2C=CC(CO)O2)c(=O)[nH]c1=O` (stereo not given), the max response was -8.63% in the assay with CRL-7250; -22.8% with HEK293; -43.4% in the assay on HaCat; 6.19% in the assay on KB-3-1; -7.77% in the assay on NIH3T3.
For `COc1cc2nc(N3CCCC3)nc(NCCCCCN3CCCC3)c2cc1OC`, the Potency with CRL-7250 was 20.6 µM (active); in the assay with HEK293, 4.61 µM (active); with HaCat, 18.4 µM (active); with KB-3-1, 16.4 µM (active).
Consider `CC(C)CC1NC(=O)C(C)NC(=O)C(CC(C)C)OC(=O)CCCNC1=O` (stereo not given), for which the max response is -2.1% with CRL-7250, -5.55% in the assay with HEK293, -8.69% in the assay with HaCat and -22.2% in the assay on NIH3T3. The call in the assay with KB-3-1 was inactive.
For the compound `COC(=O)C1=CO[C@@H](O)C2C(CO)=CCC12` (stereo not given in full), the max response is -9.24% with CRL-7250; 4.75% with HEK293; -12% in the assay on HaCat; -1.48% in the assay with KB-3-1; -2.89% in the assay on NIH3T3.
As for `CC(Oc1ccc2[nH]nc(/C=C/c3cnn(CCO)c3)c2c1)c1c(Cl)cncc1Cl` (stereo not given), the Potency is 1.46 µM (active) in the assay on CRL-7250; 2.91 µM (active) in the assay on HEK293; 2.06 µM (active) with HaCat; 0.291 µM (active) with KB-3-1; 517 nM (active) with NIH3T3.
`Cc1ccc(S(=O)(=O)c2ccc([N+](=O)[O-])o2)cc1`: the Potency is 5.8 µM (active) with CRL-7250; 1.03 µM (active) in the assay on HEK293; 6.51 µM (active) in the assay with HaCat; 23.1 µM (active) in the assay on KB-3-1; 5170 nM (active) in the assay with NIH3T3.
For the compound `O=C(Nc1ccccc1-c1cn2c(CN3CCNCC3)csc2n1)c1ccc2ccccc2n1`, in the assay with CRL-7250, the call was inactive. Moreover, the max response in the assay on HEK293 is -4.98%; in the assay with HaCat it was -14.7%; with KB-3-1, 2.25%; in the assay with NIH3T3 it was 4.15%.
Consider `C[C@@H]1CC[C@]2(C(=O)O[C@@H]3O[C@H](CO)[C@@H](O)[C@H](O)[C@H]3O)CC[C@]3(C)C(=CCC4[C@@]5(C)C[C@@H](O)[C@H](O)[C@@](C)(C(=O)O[C@H]6[C@H](O)C[C@@]7(C)C(CC[C@]8(C)C7CC=C7[C@H]9[C@](C(=O)O[C@@H]%10O[C@H](CO)[C@@H](O)[C@H](O)[C@H]%10O)(CC[C@@H](C)[C@@]9(C)O)CC[C@]78C)[C@@]6(CO)C(=O)O)C5CC[C@]43C)[C@@H]2[C@]1(C)O` (stereo not given in full), for which the call in the assay on CRL-7250 and with KB-3-1 was inactive. Besides, the max response is -9.28% in the assay with HEK293, -16.1% in the assay on HaCat and 4.48% in the assay on NIH3T3.
For the compound `CC(C)(C)Nc1nc2cc(Cl)c(Cl)cc2nc1S(C)(=O)=O`, the Potency with CRL-7250 is 16.4 µM (active); in the assay with HEK293 it was 4.11 µM (active); with HaCat, 5.8 µM (active); in the assay on KB-3-1 it was 13 µM (active).
